Drawing on PubChem BioAssay (NCI), this text covers growth for 38 molecules.

About 83,000 compounds went through this panel and 20% of them were active in at least one assay; those are over-represented in the sample as a whole.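 Cells were grown in 96-well plates and exposed to the test compound at a single concentration for 48 hours; results are reported as percent growth, with values below 10 considered active.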 Unmarked numbers belong to inactive results. The source made the active and inactive calls.

The subject of one experiment is T-47D breast. Put plainly: NCI-60 one-dose screen, 48 h (100 = growth as untreated, 0 = no growth, -100 = all killed). To be noted: 10 µM unless noted.
Consider `S=c1[nH]cccc1-c1nnc2n1Nc1nc3ccccc3cc1CS2`, for which the growth was 95.4%.

Turning to `O=C(Nc1cccc(Cl)c1)c1cc(Cl)ccc1O`, the growth was -11.9% (active).

On to `CCc1c(Nc2ccc(C)cc2)[nH]c(N)nc1=S`, for which the growth is 90.1%.

As to `CC(=O)N1N=C(c2cccc(Nc3ccncc3)c2)CC1c1ccccc1` (stereo unspecified), the growth is 80.4%.

Consider `CCN(CC)CCCC(C)Nc1cc(-c2cccc(OC(F)(F)F)c2)nc2ccc(N3CCCC3)cc12` (stereo unspecified), for which the growth is -19.3% (active).

Turning to `COc1ccc(C(=O)/C=C/c2ccc(OCc3ccccc3)c(OC)c2)cc1OC`, the growth was 47.4%.

With `CC[C@H](C)[C@@H]1NC(=O)[C@H](Cc2ccc(O)cc2)N(C)C(=O)[C@H](Cc2ccccc2)NC(=O)CN(C)C(=O)[C@@H]2CCCN2C(=O)[C@@H](Cc2ccccc2)N(C)C(=O)[C@H](CC(C)C)NC1=O`, the growth is 0.772% (active).

For the molecule `NC(=S)N/N=C/c1ccc(OC(=O)COc2cc(Cl)c(Cl)cc2Cl)cn1`, the growth is 49.3%.

Regarding `COc1ccccc1Nc1cc(O)c2c(=O)cc(-c3ccccc3)oc2c1`, the growth is 31.4%.

Regarding `O=c1[nH]nc(-c2ccc(Cl)cc2)cc1Cc1cccc([N+](=O)[O-])c1`, the growth is 85.2%.

In the case of `COc1ccc(C(=O)c2cc3c(N)c(C(=O)Nc4ccc(Cl)cc4)sc3nc2C)cc1`, the growth was 66.4%.

As for `O=CNc1cc(Cl)cc(Cl)c1`, the growth was 100%.

Take `O=C(Nc1ccc(Cl)cc1)Nc1ccc(Cl)c(Cl)c1`: the growth is -12.2% (active).

For `c1ccc(-c2nn(-c3ccccc3)[n+](-c3cccc4ccccc34)n2)cc1`, the growth is 25%.

For the molecule `Fc1ccc(C2CC(c3cccc(Nc4ccncc4)c3)=NN2c2ccc(Cl)cc2)cc1` (stereo unspecified), the growth was 80.9%.

For the molecule `O=C1Nc2cc(-c3ccncc3)ccc2/C1=C/c1ccc[nH]1`, the growth was -20.9% (active).

For `CC1=CC2(C)/C=C(C)/C=C\CC(O)/C=C3/C=CC(=C4C(=O)OC2(CC1C)C4=O)OC3` (stereo unspecified), the growth is -33.9% (active).

In the case of `COc1ccc(C(=O)/C=C/c2cn(Cc3ccc(Cl)cc3)c3ccccc23)cc1`, the growth was 48.2%.

As to `CC(C)(C#N)N1CCN(c2ccccc2Cl)CC1`, the growth was 102%.

`CN1CCN(c2cc(F)c(NC3=C(Cl)C(=O)c4ncccc4C3=O)c(F)c2)CC1`: the growth is -32.5% (active).

In the case of `CC(=O)[C@@H]1CC[C@]2(C(=O)n3ccnc3)CC[C@]3(C)[C@H](CC[C@@H]4[C@@]5(C)Cc6c([nH]c7ccccc67)C(C)(C)[C@@H]5CC[C@]43C)[C@@H]12`, the growth is 78%.

On to `CC(C)CCSc1nc(NNC(N)=O)c(C#N)c(-c2ccccc2)n1`, for which the growth was 99.9%.

Regarding `Nc1c(Cl)cc([N+](=O)[O-])cc1Br`, the growth was 97.8%.

Turning to `CC1(C)CN(c2cnc(C(=O)Nc3cc(F)cc4cccnc34)cn2)CCN1`, the growth is 44.3%.

As to `O=C(CNCCO)Nc1ccc2ncnc(Nc3ccc(OCc4cccc(F)c4)c(Cl)c3)c2c1`, the growth was 45.2%.

With `N#Cc1c(Nc2ccccc2)nn2cc(-c3nc4ccccc4s3)c(N)nc12`, the growth was 68.9%.

Consider `COc1ccc(C(O)c2cc3c(N)c(C(=O)Nc4ccccc4)sc3nc2C)cc1` (stereo unspecified), for which the growth is 51.7%.

In the case of `Cc1cc(NC(=O)c2cnc(N3CCN(CCOCCOCCOCCOCCC(=O)N[C@H](C(=O)N4C[C@H](O)C[C@H]4C(=O)N[C@@H](C)c4ccc(-c5scnc5C)cc4)C(C)(C)C)CC3)cn2)c2ncccc2c1`, the growth was 20.2%.

Take `NC(=O)CN1CCN(c2ccccc2Cl)CC1`: the growth is 96.9%.

For the molecule `c1ccc(-c2nn(-c3ccccc3)[n+](-c3ccccc3-c3ccccc3)n2)cc1`, the growth is 19.2%.

Turning to `O=C(N/N=C/c1cccnc1)c1ccccc1Nc1cccc(C(F)(F)F)c1`, the growth is 61.9%.

Regarding `O=C(Nc1cccc(C2=NCCN2)c1)c1ccc(OCCCOc2ccc(C(=O)Nc3cccc(C4=NCCN4)c3)cc2)cc1`, the growth is 18%.

`O=S(=O)(NCCCNc1nccc(-c2c(-c3ccc(F)c(O)c3)nc3sccn23)n1)c1ccc(F)cc1`: the growth is -1.88% (active).

`CCc1c(Nc2ccc(C)cc2)nc(N)[nH]c1=O`: the growth is 96.4%.

Consider `O=C(Nc1ccc2ncnc(Nc3ccc(Oc4cccc(F)c4)c(Cl)c3)c2c1)c1ccc(CN2CCOCC2)cc1`, for which the growth was -9.3% (active).

Consider `Cc1ccc(Nc2cc(=S)nc(N)[nH]2)cc1C`, for which the growth is 89.2%.

As to `COc1ccc(Nn2c(SCC(=O)Nc3nc(-c4ccc(Cl)cc4)cs3)nc(C)c2C)cc1`, the growth was 32.9%.

Consider `CC(O)(CO)c1ccccc1` (stereo unspecified), for which the growth was 102%.

The next experiment deals with BT-549 breast. Described as above. To be noted: 10 µM unless noted.
On to `S=c1[nH]cccc1-c1nnc2n1Nc1nc3ccccc3cc1CS2`, for which the growth was 100%.

With `O=C(Nc1cccc(Cl)c1)c1cc(Cl)ccc1O`, the growth was -6.47% (active).

In the case of `CCc1c(Nc2ccc(C)cc2)[nH]c(N)nc1=S`, the growth is 100%.

For `CC(=O)N1N=C(c2cccc(Nc3ccncc3)c2)CC1c1ccccc1` (stereo unspecified), the growth is 58.2%.

Turning to `CCN(CC)CCCC(C)Nc1cc(-c2cccc(OC(F)(F)F)c2)nc2ccc(N3CCCC3)cc12` (stereo unspecified), the growth was 78.7%.

With `COc1ccc(C(=O)/C=C/c2ccc(OCc3ccccc3)c(OC)c2)cc1OC`, the growth is 51.8%.

For `CC[C@H](C)[C@@H]1NC(=O)[C@H](Cc2ccc(O)cc2)N(C)C(=O)[C@H](Cc2ccccc2)NC(=O)CN(C)C(=O)[C@@H]2CCCN2C(=O)[C@@H](Cc2ccccc2)N(C)C(=O)[C@H](CC(C)C)NC1=O`, the growth is 69.7%.

For the molecule `NC(=S)N/N=C/c1ccc(OC(=O)COc2cc(Cl)c(Cl)cc2Cl)cn1`, the growth is 64.3%.

With `COc1ccccc1Nc1cc(O)c2c(=O)cc(-c3ccccc3)oc2c1`, the growth was 40.9%.

As for `O=c1[nH]nc(-c2ccc(Cl)cc2)cc1Cc1cccc([N+](=O)[O-])c1`, the growth was 133%.

`COc1ccc(C(=O)c2cc3c(N)c(C(=O)Nc4ccc(Cl)cc4)sc3nc2C)cc1`: the growth was 79.5%.

For the molecule `O=CNc1cc(Cl)cc(Cl)c1`, the growth was 99.4%.

For the molecule `O=C(Nc1ccc(Cl)cc1)Nc1ccc(Cl)c(Cl)c1`, the growth is 43.3%.

On to `c1ccc(-c2nn(-c3ccccc3)[n+](-c3cccc4ccccc34)n2)cc1`, for which the growth was 13.4%.

Take `Fc1ccc(C2CC(c3cccc(Nc4ccncc4)c3)=NN2c2ccc(Cl)cc2)cc1` (stereo unspecified): the growth was 105%.

Consider `O=C1Nc2cc(-c3ccncc3)ccc2/C1=C/c1ccc[nH]1`, for which the growth is 24.4%.

As to `CC1=CC2(C)/C=C(C)/C=C\CC(O)/C=C3/C=CC(=C4C(=O)OC2(CC1C)C4=O)OC3` (stereo unspecified), the growth is -17.1% (active).

As to `COc1ccc(C(=O)/C=C/c2cn(Cc3ccc(Cl)cc3)c3ccccc23)cc1`, the growth was 86.9%.

For `CC(C)(C#N)N1CCN(c2ccccc2Cl)CC1`, the growth was 98.1%.

For `CN1CCN(c2cc(F)c(NC3=C(Cl)C(=O)c4ncccc4C3=O)c(F)c2)CC1`, the growth is 80.5%.

For the molecule `CC(=O)[C@@H]1CC[C@]2(C(=O)n3ccnc3)CC[C@]3(C)[C@H](CC[C@@H]4[C@@]5(C)Cc6c([nH]c7ccccc67)C(C)(C)[C@@H]5CC[C@]43C)[C@@H]12`, the growth is 99.1%.

With `CC(C)CCSc1nc(NNC(N)=O)c(C#N)c(-c2ccccc2)n1`, the growth was 46.7%.

For the molecule `Nc1c(Cl)cc([N+](=O)[O-])cc1Br`, the growth was 97.5%.

On to `CC1(C)CN(c2cnc(C(=O)Nc3cc(F)cc4cccnc34)cn2)CCN1`, for which the growth is 90.2%.

Take `O=C(CNCCO)Nc1ccc2ncnc(Nc3ccc(OCc4cccc(F)c4)c(Cl)c3)c2c1`: the growth was 80.5%.

For the molecule `N#Cc1c(Nc2ccccc2)nn2cc(-c3nc4ccccc4s3)c(N)nc12`, the growth was 67.2%.

Regarding `COc1ccc(C(O)c2cc3c(N)c(C(=O)Nc4ccccc4)sc3nc2C)cc1` (stereo unspecified), the growth was 31.6%.

Consider `Cc1cc(NC(=O)c2cnc(N3CCN(CCOCCOCCOCCOCCC(=O)N[C@H](C(=O)N4C[C@H](O)C[C@H]4C(=O)N[C@@H](C)c4ccc(-c5scnc5C)cc4)C(C)(C)C)CC3)cn2)c2ncccc2c1`, for which the growth was -37.3% (active).

As for `NC(=O)CN1CCN(c2ccccc2Cl)CC1`, the growth is 99.2%.

`c1ccc(-c2nn(-c3ccccc3)[n+](-c3ccccc3-c3ccccc3)n2)cc1`: the growth is -0.13% (active).

`O=C(N/N=C/c1cccnc1)c1ccccc1Nc1cccc(C(F)(F)F)c1`: the growth is 80.7%.

Turning to `O=C(Nc1cccc(C2=NCCN2)c1)c1ccc(OCCCOc2ccc(C(=O)Nc3cccc(C4=NCCN4)c3)cc2)cc1`, the growth was 35.2%.

With `O=S(=O)(NCCCNc1nccc(-c2c(-c3ccc(F)c(O)c3)nc3sccn23)n1)c1ccc(F)cc1`, the growth is 26.7%.

For `CCc1c(Nc2ccc(C)cc2)nc(N)[nH]c1=O`, the growth was 101%.

As to `O=C(Nc1ccc2ncnc(Nc3ccc(Oc4cccc(F)c4)c(Cl)c3)c2c1)c1ccc(CN2CCOCC2)cc1`, the growth was 19.9%.

Consider `Cc1ccc(Nc2cc(=S)nc(N)[nH]2)cc1C`, for which the growth was 95.9%.

Take `COc1ccc(Nn2c(SCC(=O)Nc3nc(-c4ccc(Cl)cc4)cs3)nc(C)c2C)cc1`: the growth was 53.3%.

Regarding `CC(O)(CO)c1ccccc1` (stereo unspecified), the growth is 93.6%.
